This is an account of results in ChEMBL document CHEMBL5724796, “Tm Shift (DSF) assay results for EUbOPEN Chemogenomics Library” (2024).

What all share (settings): Compound concentration 20.0 uM
The target of assay [1] is Tyrosine-protein kinase ABL1 (Homo sapiens) (UniProt P00519).
Assay [2] concerns the target Bromodomain-containing protein 4 (Homo sapiens) (UniProt O60885).
The target of assay [3] is Cyclin-dependent kinase 2 (Homo sapiens) (UniProt P24941).
Assay [4] concerns the target Casein kinase I isoform delta (Homo sapiens) (UniProt P48730).
Assay [5] has as its target Glycogen synthase kinase-3 beta (Homo sapiens) (UniProt P49841).
Assay [6] deals with Mitogen-activated protein kinase 1 (Homo sapiens) (UniProt P28482).
Assay [7] concerns the target T1, Aurora kinase A (Homo sapiens) (UniProt O14965).
T1 sequence (whole entry): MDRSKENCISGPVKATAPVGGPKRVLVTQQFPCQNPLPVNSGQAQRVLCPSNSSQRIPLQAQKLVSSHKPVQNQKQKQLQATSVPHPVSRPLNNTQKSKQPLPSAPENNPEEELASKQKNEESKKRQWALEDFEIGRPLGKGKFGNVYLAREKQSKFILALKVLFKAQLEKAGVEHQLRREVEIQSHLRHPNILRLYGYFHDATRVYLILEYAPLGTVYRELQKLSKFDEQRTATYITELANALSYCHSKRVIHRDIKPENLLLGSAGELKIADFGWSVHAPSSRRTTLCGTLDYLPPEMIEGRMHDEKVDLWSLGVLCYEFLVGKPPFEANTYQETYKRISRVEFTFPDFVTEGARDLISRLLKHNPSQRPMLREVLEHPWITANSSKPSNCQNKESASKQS

In assay [8] the target is T2, Transcription intermediary factor 1-alpha (Homo sapiens) (UniProt O15164).
T2 sequence (whole entry): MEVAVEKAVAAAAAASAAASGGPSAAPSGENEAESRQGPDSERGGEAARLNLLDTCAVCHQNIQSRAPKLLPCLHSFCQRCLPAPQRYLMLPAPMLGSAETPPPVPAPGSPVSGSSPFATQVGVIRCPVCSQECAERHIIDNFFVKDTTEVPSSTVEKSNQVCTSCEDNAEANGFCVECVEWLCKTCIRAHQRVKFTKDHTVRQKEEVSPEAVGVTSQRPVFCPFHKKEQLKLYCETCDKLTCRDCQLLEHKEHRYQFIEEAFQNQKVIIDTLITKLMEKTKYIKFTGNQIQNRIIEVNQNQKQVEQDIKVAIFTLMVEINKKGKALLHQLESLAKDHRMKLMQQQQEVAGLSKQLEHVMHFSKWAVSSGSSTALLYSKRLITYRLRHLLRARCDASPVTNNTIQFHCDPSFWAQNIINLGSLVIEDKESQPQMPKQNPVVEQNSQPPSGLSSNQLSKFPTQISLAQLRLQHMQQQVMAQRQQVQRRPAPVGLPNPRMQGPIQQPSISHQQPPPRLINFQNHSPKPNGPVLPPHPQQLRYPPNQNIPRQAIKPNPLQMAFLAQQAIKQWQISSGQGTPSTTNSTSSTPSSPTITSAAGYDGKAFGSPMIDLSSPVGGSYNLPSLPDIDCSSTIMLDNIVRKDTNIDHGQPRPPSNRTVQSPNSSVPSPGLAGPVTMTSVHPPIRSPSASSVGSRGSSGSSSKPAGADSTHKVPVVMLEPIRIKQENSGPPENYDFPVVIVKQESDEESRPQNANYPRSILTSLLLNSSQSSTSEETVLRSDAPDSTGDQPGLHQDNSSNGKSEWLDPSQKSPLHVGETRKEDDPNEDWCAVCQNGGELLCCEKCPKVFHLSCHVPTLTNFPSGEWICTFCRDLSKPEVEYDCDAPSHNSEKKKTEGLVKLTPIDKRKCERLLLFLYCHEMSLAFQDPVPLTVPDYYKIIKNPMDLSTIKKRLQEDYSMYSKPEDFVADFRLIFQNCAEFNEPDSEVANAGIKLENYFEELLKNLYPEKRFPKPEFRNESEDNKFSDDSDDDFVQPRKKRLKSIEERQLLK

Structures are written as SMILES.

Chain of Casein kinase I isoform delta (Homo sapiens) (P48730 whole entry, looked up, canonical isoform): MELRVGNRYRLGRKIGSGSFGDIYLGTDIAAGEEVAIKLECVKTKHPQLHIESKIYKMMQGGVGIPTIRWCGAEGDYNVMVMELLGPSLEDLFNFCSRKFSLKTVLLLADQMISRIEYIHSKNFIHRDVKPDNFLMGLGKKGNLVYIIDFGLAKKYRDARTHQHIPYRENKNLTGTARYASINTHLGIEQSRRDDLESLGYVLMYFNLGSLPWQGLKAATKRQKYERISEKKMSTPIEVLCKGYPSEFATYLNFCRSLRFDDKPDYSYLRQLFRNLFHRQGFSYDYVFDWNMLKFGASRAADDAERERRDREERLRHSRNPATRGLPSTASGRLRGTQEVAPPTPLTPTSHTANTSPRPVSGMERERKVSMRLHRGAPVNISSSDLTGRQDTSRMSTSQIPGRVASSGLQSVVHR
Chain of Mitogen-activated protein kinase 1 (Homo sapiens) (P28482 whole entry): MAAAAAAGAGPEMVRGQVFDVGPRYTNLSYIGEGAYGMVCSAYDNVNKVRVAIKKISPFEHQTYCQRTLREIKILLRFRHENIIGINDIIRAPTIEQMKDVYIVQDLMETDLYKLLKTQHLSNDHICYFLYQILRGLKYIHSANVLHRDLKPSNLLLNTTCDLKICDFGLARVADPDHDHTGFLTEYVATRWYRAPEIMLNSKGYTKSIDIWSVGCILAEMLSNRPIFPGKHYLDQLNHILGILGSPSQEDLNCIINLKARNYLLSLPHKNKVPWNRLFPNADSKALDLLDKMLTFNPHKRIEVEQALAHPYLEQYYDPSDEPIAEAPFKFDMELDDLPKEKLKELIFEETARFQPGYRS
Chain of Glycogen synthase kinase-3 beta (Homo sapiens) (P49841 whole entry, looked up): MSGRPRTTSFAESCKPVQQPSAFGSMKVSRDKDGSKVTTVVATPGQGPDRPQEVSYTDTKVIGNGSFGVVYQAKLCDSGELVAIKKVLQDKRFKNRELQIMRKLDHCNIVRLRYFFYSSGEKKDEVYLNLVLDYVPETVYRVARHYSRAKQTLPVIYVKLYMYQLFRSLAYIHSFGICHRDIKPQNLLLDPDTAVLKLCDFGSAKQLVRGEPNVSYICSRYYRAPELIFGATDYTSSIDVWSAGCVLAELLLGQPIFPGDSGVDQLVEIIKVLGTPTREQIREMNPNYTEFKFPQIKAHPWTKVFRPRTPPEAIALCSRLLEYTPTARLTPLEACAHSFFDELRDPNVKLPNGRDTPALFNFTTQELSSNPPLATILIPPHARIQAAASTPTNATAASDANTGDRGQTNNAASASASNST
Chain of Tyrosine-protein kinase ABL1 (Homo sapiens) (P00519 whole entry): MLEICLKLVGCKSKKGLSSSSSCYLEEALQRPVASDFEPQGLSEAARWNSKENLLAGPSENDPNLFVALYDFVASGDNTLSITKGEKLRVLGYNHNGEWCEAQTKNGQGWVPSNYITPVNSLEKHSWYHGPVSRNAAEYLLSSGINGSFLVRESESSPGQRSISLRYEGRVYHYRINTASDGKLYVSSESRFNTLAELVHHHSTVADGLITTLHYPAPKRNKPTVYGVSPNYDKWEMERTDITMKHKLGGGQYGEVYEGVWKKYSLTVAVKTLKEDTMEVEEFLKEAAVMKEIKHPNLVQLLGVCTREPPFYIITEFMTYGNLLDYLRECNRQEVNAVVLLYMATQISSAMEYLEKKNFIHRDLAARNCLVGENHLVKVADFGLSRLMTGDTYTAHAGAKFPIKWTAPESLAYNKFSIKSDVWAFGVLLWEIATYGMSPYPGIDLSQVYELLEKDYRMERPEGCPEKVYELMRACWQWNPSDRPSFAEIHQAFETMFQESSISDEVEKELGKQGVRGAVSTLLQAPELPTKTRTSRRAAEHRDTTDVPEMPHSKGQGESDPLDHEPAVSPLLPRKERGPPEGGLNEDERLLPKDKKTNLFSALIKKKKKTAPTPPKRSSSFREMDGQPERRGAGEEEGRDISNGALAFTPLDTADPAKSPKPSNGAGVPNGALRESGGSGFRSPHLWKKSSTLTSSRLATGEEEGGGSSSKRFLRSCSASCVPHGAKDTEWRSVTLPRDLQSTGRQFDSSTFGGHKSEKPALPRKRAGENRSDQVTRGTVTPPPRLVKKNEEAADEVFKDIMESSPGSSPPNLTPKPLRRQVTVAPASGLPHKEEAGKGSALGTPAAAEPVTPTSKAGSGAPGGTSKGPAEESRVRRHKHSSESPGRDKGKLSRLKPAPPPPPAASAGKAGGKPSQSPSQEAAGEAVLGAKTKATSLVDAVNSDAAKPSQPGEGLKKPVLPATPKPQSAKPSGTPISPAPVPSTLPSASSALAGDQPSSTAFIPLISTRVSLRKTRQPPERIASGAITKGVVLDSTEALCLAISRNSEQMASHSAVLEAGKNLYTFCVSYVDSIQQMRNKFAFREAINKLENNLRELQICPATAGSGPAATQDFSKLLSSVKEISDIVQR

As to `CCCOc1cccc(Oc2cc3c(cc2NS(=O)(=O)c2cccc(C(=O)NCCOCCOCCOCC(=O)N[C@H](C(=O)N4C[C@H](O)C[C@H]4C(=O)NCc4ccc(-c5scnc5C)cc4)C(C)(C)C)c2)n(C)c(=O)n3C)c1`, the ΔTm in assay [1] is 0.11 °C; in assay [2], -8.44 °C; in assay [3], -3.98 °C; in assay [4] it was 0.83 °C; in assay [5], -4.03 °C; in assay [6] it was 0 °C. Moreover, the ΔTm was -2.91 °C in assay [7] and -3.82 °C in assay [8].

For the compound `Cc1nc2ccccn2c1C(=O)CN1CCN(c2ccc(F)cn2)CC1`, the ΔTm is -0.05 °C in assay [1]; 0.87 °C in assay [2]; 0.63 °C in assay [3]; -0.29 °C in assay [4]; -0.25 °C in assay [5]; 0.11 °C in assay [6]. In addition, the ΔTm in assay [7] is -1.47 °C; in assay [8], 0.7 °C.

Consider `O=C(NCc1ncccc1F)c1coc(CCNCCc2nc3ccccc3[nH]2)n1`, for which the ΔTm in assay [1] is 0.46 °C; in assay [2], -3.66 °C; in assay [3], -0.13 °C; in assay [4], -0.23 °C; in assay [5], -0.87 °C; in assay [6], -0.05 °C. Moreover, the ΔTm is -2.57 °C in assay [7] and -0.59 °C in assay [8].

On to `CC(C)(OCc1cc(-c2cccc(OC3CC3)c2)n(-c2ccccc2Cl)n1)C(=O)O`, for which the ΔTm in assay [1] is 0.39 °C; in assay [2], -3.91 °C; in assay [3] it was -0.19 °C; in assay [4], 0.08 °C; in assay [5], 0.42 °C; in assay [6], 0.09 °C. Also, the ΔTm in assay [7] was -2.34 °C; in assay [8] it was -0.77 °C.

Take `Nc1ncnc2c1ncn2[C@@H]1O[C@H](C[C@@H](N)CC[C@H](N)C(=O)O)[C@@H](O)[C@H]1O`: the ΔTm was 0.31 °C in assay [1]; -2.03 °C in assay [2]; -0.94 °C in assay [3]; 0.18 °C in assay [4]; -1.05 °C in assay [5]; -1.35 °C in assay [6]. Moreover, the ΔTm in assay [7] was -1.45 °C; in assay [8] it was -0.73 °C.

`Cn1c(=O)cc(N2CCC[C@@H](N)C2)n(Cc2ccccc2C#N)c1=O`: the ΔTm in assay [1] was 0.31 °C; in assay [2], 2.27 °C; in assay [3], 1.07 °C; in assay [4], -0.43 °C; in assay [5] it was 0.02 °C; in assay [6], 0.02 °C. Also, the ΔTm in assay [7] was -1.58 °C; in assay [8], 0.69 °C.

As to `CC(=Cc1cc(C)ccc1C=C(C)C(=O)NC(=N)N)C(=O)N=C(N)N`, the shift in melting temperature (ΔTm) is 0.75 °C in assay [1]; -2.96 °C in assay [2]; -0.11 °C in assay [3]; 0 °C in assay [4]; -0.1 °C in assay [5]; 0.25 °C in assay [6]. Also, the thermal shift (ΔTm) in assay [7] is -2.39 °C; in assay [8], -3.05 °C.

In the case of `Cn1nc(C(C)(C)C)cc1C(=O)NC(Cc1cccc(Cl)c1)C(=O)NCC#N` (stereo unspecified), the ΔTm in assay [1] is 0.37 °C; in assay [2], -2.22 °C; in assay [3], 0.71 °C; in assay [4], 0.04 °C; in assay [5], 0.23 °C; in assay [6], 0.2 °C. The ΔTm was -1.33 °C in assay [7] and 0.74 °C in assay [8].

Turning to `CNCC[C@@H](Oc1ccccc1C)c1ccccc1`, the ΔTm in assay [1] was 0.14 °C; in assay [2], -2.85 °C; in assay [3] it was 0.13 °C; in assay [4], -0.25 °C; in assay [5], -0.38 °C; in assay [6], 0.18 °C. The ΔTm is -1.68 °C in assay [7] and 0.48 °C in assay [8].

For `Cn1c(=O)c2c(nc(N3CCNCC3)n2Cc2nnc(-c3ccc(Cl)c(Cl)c3)o2)n(C)c1=O`, the ΔTm in assay [1] was 0.59 °C; in assay [2], -3.55 °C; in assay [3], 0.01 °C; in assay [4], 0.33 °C; in assay [5] it was -0.89 °C; in assay [6], 0.1 °C. The results for the thermal shift (ΔTm) in assay [7] and in assay [8] were -0.39 °C and -0.46 °C, respectively.

Turning to `Cc1noc2c1-c1ccccc1C(c1ccc(Cl)cc1)=N[C@H]2CC(N)=O`, the ΔTm in assay [1] was 0.53 °C; in assay [2], 8.17 °C; in assay [3], 0.94 °C; in assay [4] it was 0.05 °C; in assay [5], -0.25 °C; in assay [6], 0.12 °C. Further, the ΔTm was -2.42 °C in assay [7] and -0.29 °C in assay [8].

As to `CCCCN(Cc1ccc(C(=O)NO)cc1)C(=O)Nc1ccccc1`, the ΔTm in assay [1] was 0.74 °C; in assay [2], -1.81 °C; in assay [3] it was 0.54 °C; in assay [4] it was 0.26 °C; in assay [5], -0.89 °C; in assay [6] it was 0.25 °C. For the same compound, the ΔTm in assay [7] was -0.07 °C; in assay [8], -1.23 °C.

Consider `COc1cc2c(cc1-c1c(C)noc1C)[nH]c1nc(C)nc(Nc3cc(C4CC4)nn3C)c12`, for which the ΔTm in assay [1] is 0.79 °C; in assay [2], 14.9 °C; in assay [3], -0.63 °C; in assay [4] it was -0.39 °C; in assay [5] it was 0.26 °C; in assay [6], 0.59 °C. The shift in melting temperature (ΔTm) in assay [7] is -0.72 °C; in assay [8], 0.66 °C.

Consider `N#Cc1ccc(Nc2cnccc2SCc2ccccc2C(=O)O)c2ccccc12`, for which the ΔTm in assay [1] is 0.28 °C; in assay [2], 1.65 °C; in assay [3], 0.57 °C; in assay [4] it was -0.12 °C; in assay [5] it was 0 °C; in assay [6], 0.32 °C. Also, the ΔTm in assay [7] is -0.47 °C; in assay [8], 1.31 °C.

Consider `Cc1ccc([N+](=O)[O-])cc1S(=O)(=O)N(C)C`, for which the ΔTm in assay [1] is 0.7 °C; in assay [2], -1.98 °C; in assay [3] it was 0.09 °C; in assay [4] it was -0.33 °C; in assay [5], -0.61 °C; in assay [6], 0.1 °C. Also, the ΔTm in assay [7] is -2.12 °C; in assay [8], -0.39 °C.

As for `CN1Cc2c(Cl)cc(Cl)cc2[C@H](c2cccc(S(=O)(=O)NCCOCCOCCNC(=O)NCCCCNC(=O)NCCOCCOCCNS(=O)(=O)c3cccc([C@@H]4CN(C)Cc5c(Cl)cc(Cl)cc54)c3)c2)C1`, the ΔTm in assay [1] was -0.4 °C; in assay [2] it was -2.19 °C; in assay [3] it was -0.62 °C; in assay [4], -0.55 °C; in assay [5] it was -1.54 °C; in assay [6], 0 °C. Besides, the shift in melting temperature (ΔTm) is -2.14 °C in assay [7] and -0.19 °C in assay [8].

Take `O=C(CCCCCCNC(=O)c1cnc(N(c2ccccc2)c2ccccc2)nc1)NO`: the ΔTm is 0.66 °C in assay [1]; -2.07 °C in assay [2]; 0.61 °C in assay [3]; 0.12 °C in assay [4]; -0.11 °C in assay [5]; -0.28 °C in assay [6]. Also, the results for the ΔTm in assay [7] and in assay [8] were -0.51 °C and -0.68 °C, respectively.

For the compound `CNC[C@@H](O)COc1ccc(Cl)c(-c2nc(-c3c(C)noc3C)c(C)c(N3CC4(CCN(C(=O)OC)CC4)C3)n2)c1`, the ΔTm in assay [1] was 0.37 °C; in assay [2] it was -2.53 °C; in assay [3] it was 0.32 °C; in assay [4], 0.05 °C; in assay [5] it was -0.26 °C; in assay [6] it was -2.08 °C. For the same compound, the figures for the ΔTm in assay [7] and in assay [8] were 0.12 °C and 0.65 °C, respectively.

With `CCC(CC)N(CCN(C)C(=O)CCC(=O)O)Cc1cccc(C(=O)Nc2sc3c(c2C(=O)c2cnn(-c4ccc(Cl)c(C(F)(F)F)c4)c2)CCC(C)(C)C3)c1`, the ΔTm is -0.27 °C in assay [1]; 1.72 °C in assay [2]; -0.99 °C in assay [3]; -8.05 °C in assay [4]; -4.31 °C in assay [5]; -1.59 °C in assay [6]. In addition, the results for the ΔTm in assay [7] and in assay [8] were -8.72 °C and 1.42 °C, respectively.

As for `C/C=C1\NC(=O)[C@H]2CSSCC/C=C/[C@H](CC(=O)N[C@H](C(C)C)C(=O)N2)OC(=O)[C@H](C(C)C)NC1=O`, the ΔTm in assay [1] was -1.22 °C; in assay [2], -2.72 °C; in assay [3], -0.96 °C; in assay [4], -0.77 °C; in assay [5] it was -0.05 °C; in assay [6], -6.13 °C. The ΔTm is -0.48 °C in assay [7] and 0.22 °C in assay [8].

Consider `NC(=O)c1cc(F)cc2c1C(=O)N(C1CCN(C3CCC(F)(F)CC3)CC1)C2`, for which the ΔTm in assay [1] was 0 °C; in assay [2] it was -1.47 °C; in assay [3], 0.02 °C; in assay [4], 0.25 °C; in assay [5] it was -0.85 °C; in assay [6], 0.19 °C. In addition, the values for the ΔTm in assay [7] and in assay [8] were -1.86 °C and 1.35 °C, respectively.

Consider `C=CC(=O)Nc1cccc(-c2c[nH]cc2CN(C)CCN)c1`, for which the ΔTm is 0.53 °C in assay [1]; -1.27 °C in assay [2]; 0.4 °C in assay [3]; -0.04 °C in assay [4]; -1.22 °C in assay [5]; 0.08 °C in assay [6]. The figures for the ΔTm in assay [7] and in assay [8] were -0.37 °C and -1.19 °C, respectively.

By ΔTm is commonly meant the change in melting temperature against a reference sample.
